ST2 IL33 inh – inhibitors of human ST2 (IL1RL1) binding to IL-33; Q01638; AlphaLISA ST2-Fc/biotin-IL-33 interaction, 1 h; inhibition, % for hits at 17 µM; 78,000 tested, 2.3% active; in the data active means inhibition above about 30%
Target sequence (Q01638 whole entry, looked up): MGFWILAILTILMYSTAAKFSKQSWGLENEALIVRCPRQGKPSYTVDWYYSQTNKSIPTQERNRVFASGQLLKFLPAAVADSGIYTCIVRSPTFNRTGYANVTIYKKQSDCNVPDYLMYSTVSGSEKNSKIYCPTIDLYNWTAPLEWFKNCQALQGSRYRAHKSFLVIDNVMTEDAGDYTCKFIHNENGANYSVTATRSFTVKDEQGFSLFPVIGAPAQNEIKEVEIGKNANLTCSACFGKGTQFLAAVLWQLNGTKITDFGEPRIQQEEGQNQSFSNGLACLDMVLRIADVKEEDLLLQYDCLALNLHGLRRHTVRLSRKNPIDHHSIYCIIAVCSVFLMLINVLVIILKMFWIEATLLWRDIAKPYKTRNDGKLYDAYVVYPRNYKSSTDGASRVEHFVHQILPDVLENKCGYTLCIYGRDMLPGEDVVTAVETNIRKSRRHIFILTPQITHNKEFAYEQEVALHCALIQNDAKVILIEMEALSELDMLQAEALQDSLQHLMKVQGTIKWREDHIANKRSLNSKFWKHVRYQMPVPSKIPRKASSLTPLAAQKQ
Active calls of the source: *. Shown is part of a subset that was picked to be rich in hits.

`Cc1c(-c2ccccc2F)[nH]c2ccc(CNC(=O)CCn3cncn3)cc12` gave ST2 IL33 inh inactive.
For CCc1c(C)sc(NC(=O)CCCn2nc(C)c([N+](=O)[O-])c2C)c1C#N the results were ST2 IL33 inh inactive.
Screening O=C(Nc1sc2c(c1C(=O)NCc1ccco1)CCCC2)c1ccccc1[N+](=O)[O-] returned ST2 IL33 inh 30%*.
For O/N=C\c1c(O)c(Br)cc2oc3c(c12)CCCC3 the results were ST2 IL33 inh 38%*.
`COc1ccccc1Cc1nc(-c2ccc([N+](=O)[O-])cc2)no1` gave ST2 IL33 inh 30%*.
For CSc1nc(N)nc(SCc2ccc(F)cc2)c1C#N the results were ST2 IL33 inh inactive.
For O=c1[nH]c(SCc2nc3ccc([N+](=O)[O-])cc3[nH]2)nc2ccccc12 the results were ST2 IL33 inh inactive.
For CC(Sc1ccccc1)C(=O)NC(C)(C)C (configuration not stated) the results were ST2 IL33 inh inactive.
For COc1ccc(S(=O)(=O)N=C2C=C(Nc3cccc(C)c3)C(=O)c3ccccc32)cc1 the results were ST2 IL33 inh 79%*.
CN(C(=O)Cc1c(C(=O)O)[nH]c2ccc(Cl)cc12)c1ccccc1F was read as ST2 IL33 inh inactive.
For CCCCn1c(=N)n(CC(O)C(C)(C)C)c2ccccc21 (configuration not stated) the results were ST2 IL33 inh inactive.
`O=C(O)c1ccc2ccccc2n1` gave ST2 IL33 inh inactive.
For Nc1nc2ccccc2nc1N the results were ST2 IL33 inh inactive.
Screening COc1ccc(S(=O)(=O)NCC(C)C)cc1OC returned ST2 IL33 inh inactive.
`O=C1c2ccccc2-c2n[nH]c3cccc1c23` gave ST2 IL33 inh inactive.
Screening CC(=O)c1ccc(NC(=O)O[C@@H]2CO[C@H]3[C@@H]2OC[C@@H]3NC(=S)Nc2cccc(C#N)c2)cc1 returned ST2 IL33 inh inactive.
Screening Cc1sc2nc(CCN)nc(N(C)CCc3ccccn3)c2c1C returned ST2 IL33 inh inactive.
For CCN1C(=O)CSc2ccc(C(=O)NCc3c(F)cc(F)cc3F)cc21 the results were ST2 IL33 inh inactive.
For O=C(Nc1ccccc1F)c1c[nH]c(=O)n(-c2ccccc2)c1=O the results were ST2 IL33 inh inactive.
`CCOc1ccccc1NC(=O)c1c(-c2ccccc2Cl)noc1C` gave ST2 IL33 inh inactive.
COc1ccc(-n2c(=O)[nH]c3cc(C(=O)O)ccc3c2=O)cc1OC was read as ST2 IL33 inh inactive.
For CCOC(=O)N1CCN(Cc2ccc3c(c2)CN(C(=O)c2ccc(F)c(Cl)c2)CCO3)CC1 the results were ST2 IL33 inh inactive.
For CC(CCO)Nc1nc2c(c(=O)n(C)c(=O)n2C)n1Cc1ccccc1F (configuration not stated) the results were ST2 IL33 inh inactive.
Cc1cc(C)c(S(=O)(=O)N=C2C=C(Br)C(=O)c3ccccc32)cc1C was read as ST2 IL33 inh 35%*.
c1cc(CN2CCCCCCC2)cs1 was read as ST2 IL33 inh inactive.
For COc1ccc(-c2cc3ccccn3c2)c(OC)c1 the results were ST2 IL33 inh 50%*.
`C=CCN(CC#Cc1ccccc1)C(=O)c1cc2n(n1)CCCN(C)C2` gave ST2 IL33 inh inactive.
Screening CCC(SC1=Nc2ccccc2C2=NC(Cc3ccccc3)C(=O)N12)C(=O)N1CCOCC1 (configuration not stated) returned ST2 IL33 inh inactive.
Screening O=C(Nc1ccc(I)cc1)c1ccc(Cl)cc1Cl returned ST2 IL33 inh inactive.
For COc1cccc(C2C(N3C(=O)c4ccccc4C3=O)C(=O)N2c2ccc(C)c(C)c2)c1 (configuration not stated) the results were ST2 IL33 inh inactive.
O=C(CN1C(=O)S/C(=C\c2ccccc2)C1=O)Nc1nccs1 was read as ST2 IL33 inh inactive.
Screening CCc1ccc(NC(=O)CCSc2ccccc2)cc1 returned ST2 IL33 inh inactive.
For CC(C)c1ccc(NC(=O)CCN2CCN(CC3CCCO3)CC2)cc1 (configuration not stated) the results were ST2 IL33 inh inactive.
For O=C(Nc1c(C(=O)Nc2ccccc2F)oc2ccccc12)c1cccc(F)c1 the results were ST2 IL33 inh inactive.
`CC(C)NC(=O)CNC(=O)C1(c2ccccc2F)CC1` gave ST2 IL33 inh inactive.
For COc1cc(/C=C2\C=C(c3ccc(Cl)cc3)OC2=O)cc(I)c1OC the results were ST2 IL33 inh inactive.
O=C1C(Nc2ccccc2)=CC(=NS(=O)(=O)c2cccs2)c2ccccc21 was read as ST2 IL33 inh 86%*.
COc1ccc(OCc2nc(C#N)c(NCCN3CCOCC3)o2)cc1 was read as ST2 IL33 inh inactive.
COc1ccc(CC(=O)N2CCC3(CC2)CC3C(=O)NCCCc2ccccc2)cc1OC (configuration not stated) was read as ST2 IL33 inh inactive.
Screening CCC(=O)N1CCc2cc(Br)cc(S(=O)(=O)N3CCN(CC)CC3)c21 returned ST2 IL33 inh inactive.
For CCOC(=O)c1c(NC(=O)c2ccc(Br)s2)sc2c1CCN(C)C2 the results were ST2 IL33 inh inactive.
For O=[N+]([O-])c1cc(C=Nc2ccc(Br)cc2)ccc1Br the results were ST2 IL33 inh inactive.
CCC1Oc2ccccc2N(CC(=O)NCCCN(CC)CC)C1=O (configuration not stated) was read as ST2 IL33 inh inactive.
O=C(CN1C(=O)C2CCCCN2C(=O)c2ccccc21)NCc1ccc(F)cc1 (configuration not stated) was read as ST2 IL33 inh 37%*.
`Cc1ccc(NS(=O)(=O)c2c(C)n[nH]c2C)cc1` gave ST2 IL33 inh inactive.
`COc1ccc(Nc2nc3ccc(F)cc3s2)cc1` gave ST2 IL33 inh inactive.
For O=C(Nc1ccc2c(c1)OCO2)c1cc(-c2ccccc2O)on1 the results were ST2 IL33 inh inactive.
Cc1cc([N+](=O)[O-])c(C)cc1-c1ccc(/C=C(\C#N)c2nc3ccccc3[nH]2)o1 was read as ST2 IL33 inh 38%*.
CN(C)c1ccnc(Sc2ccccc2)c1C#N was read as ST2 IL33 inh inactive.
For CC(C)=CCc1c2c(cc3ccc(=O)oc13)CC(C(C)(C)O)O2 (configuration not stated) the results were ST2 IL33 inh inactive.
`Cc1nc(SCC(=O)Nc2ccc(Br)cc2)c(C#N)c2c1CCCC2` gave ST2 IL33 inh inactive.
For O=C(NS(=O)(=O)c1ccc(NS(=O)(=O)c2cccs2)cc1)c1ccccc1 the results were ST2 IL33 inh inactive.
`COc1ccc(NC(=O)Nc2ccc(I)cc2)cc1` gave ST2 IL33 inh inactive.
For Cc1cc2c3c(c1)C1C=CCC1C(C(=O)O)N3CC1CC=CC21 (configuration not stated) the results were ST2 IL33 inh 33%*.
`CCn1c(C2CCNCC2)nn(CCCc2ccccc2)c1=O` gave ST2 IL33 inh inactive.
For COc1ccc(C2=Cc3cc(OC)c(OC)cc3/C(=C/c3ccccc3)O2)cc1 the results were ST2 IL33 inh inactive.
